Compound activity as filed in PubChem BioAssay.
VP16 counter: counter-screen for ROR gamma inhibitors: Gal4-VP16 reporter; 310,000 tested, 3.5% active; Potency, µM (doses to about 53.6 µM), for inactives: at the top dose activity, negative = inhibition, hits mostly inhibitors; AID 2546; Drosophila S2 Gal4-VP16 UAS-luciferase, luminescence, 20 h;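 note: Gal4-VP16 expression switched on by copper sulfate through the metallothionein promoter; potency is the fitted concentration of half-maximal effect; nearly all actives have a fitted effect of over 50% in size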
ELG1 repair inh: ELG1-dependent DNA repair inhibition; Potency, µM (series often up to 46.1 µM), for inactives: at the top dose activity change, negative = inhibition, most hits filed as inhibitors; 330,000 tested, 2.3% active; HEK293T ELG1-luciferase reporter, luminescence, 16 h; DNA damage induced by 5-fluorouridine; AID 504467; note: potency is the fitted concentration of half-maximal effect; nearly all actives have a fitted effect of over 55% in size
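Luminescence from the luciferase reporter, measured 30 min after ONE-Glo reagent at room temperature, was the read-out. Beforehand, 2,000 cells per well were exposed for 16 hr at 37 °C to 5-fluorouridine together with compound or vehicle.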
RORgamma inh: blocks mouse ROR gamma transcriptional activity. P51450. Drosophila S2 Gal4-RORgamma UAS-luciferase reporter, 20 h. Potency, µM (highest dose often 53.6 µM), inactives show at the top dose activity change, negative = inhibition, hits mostly inhibitors. 310,000 tested, 5.4% active; note: potency is the fitted concentration of half-maximal effect; nearly all actives have a fitted effect of over 60% in size
Target sequence (P51450 whole entry, looked up, the tested form may be a part): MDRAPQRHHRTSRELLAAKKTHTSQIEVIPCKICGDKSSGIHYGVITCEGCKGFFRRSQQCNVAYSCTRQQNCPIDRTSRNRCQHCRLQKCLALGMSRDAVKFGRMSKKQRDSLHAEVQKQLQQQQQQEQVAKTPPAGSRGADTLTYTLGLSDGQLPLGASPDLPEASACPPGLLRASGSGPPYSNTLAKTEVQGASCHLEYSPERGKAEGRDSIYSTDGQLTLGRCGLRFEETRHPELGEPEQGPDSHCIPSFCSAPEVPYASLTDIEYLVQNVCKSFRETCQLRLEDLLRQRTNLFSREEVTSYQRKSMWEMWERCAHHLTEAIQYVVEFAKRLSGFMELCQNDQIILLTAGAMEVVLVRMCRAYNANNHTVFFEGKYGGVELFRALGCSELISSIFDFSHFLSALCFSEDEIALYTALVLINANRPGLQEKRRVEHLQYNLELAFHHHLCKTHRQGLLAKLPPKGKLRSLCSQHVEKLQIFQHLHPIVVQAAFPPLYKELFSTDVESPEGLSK
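Compounds are pin-transferred onto Drosophila Schneider cells expressing a copper-inducible Gal4–ROR gamma transactivation domain fusion. After 1 hr, copper sulfate is added to 700 uM final; luciferase is read 20 hr later.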
IL1B secr inh: inhibitors of inflammasome signaling (IL-1 beta secretion). activity change, % at 57.5 µM. THP-1 LPS/ATP IL-1B secretion, AlphaLISA, 16 h; active compounds read low. AID 743279. 360,000 tested, 4.7% active; in the data active = activity change below about -50%; inconclusive = mostly about -30% to -49%
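THP-1 cells pretreated 1 hr with compounds (up to 57.5 uM final), then stimulated with LPS (250 ng/mL final) plus ATP (1.25 mM final); secreted IL-1B measured by AlphaLISA after 16 hr, decreased signal indicating inhibition.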
DT40 TDP1 CPT: growth inhibition of DT40 Tdp1-/-;hTDP1 cells with camptothecin (screen for TDP1 inhibitors) | Potency, µM (doses to about 46.2 µM), for the others: at the top dose activity change, negative = growth inhibition, actives largely listed as inhibitors | AID 686979 | chicken DT40 Tdp1-/-;hTDP1 cells + 20 nM CPT, ATP luminescence, 48 h | 420,000 tested, 12% active; note: potency is the fitted concentration of half-maximal effect; nearly all actives have a fitted effect of over 55% in size
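Cell growth measured by CellTiter-Glo luminescence after a minimum 48 h, 37 C compound exposure with 20 nM CPT in Tdp1-knockout DT40 cells stably expressing hTDP1, seeded 400/well; qHTS titration format.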
TDP1 cell noCPT: qHTS for Inhibitors of human tyrosyl-DNA phosphodiesterase 1 (TDP1): qHTS in cells in absence of CPT. AID 686978, 2013. DT40 Tdp1-/- hTDP1 cells, no CPT, ATP luminescence, 48 h. 420,000 tested, 15% active. Potency, µM (doses to about 46.2 µM), inactives show top-dose activity change, negative = growth inhibition, most hits filed as inhibitors; note: potency is the fitted concentration of half-maximal effect; nearly all actives have a fitted effect of over 55% in size
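Camptothecin absent (DMSO only). Human TDP1-complemented DT40 knockout cells, 400 cells/well, 37 °C for minimum 48 hr; ATP measured via CellTiter-Glo, 30 min dark incubation, luminescence.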
* = called active by the depositor; ? = inconclusive; . = no result given. Only some compounds are listed: those with a hit (about 21% of all), similar ones and a draw of the others. Unless noted, calls come from the whole dose curve; as a rule, active = well fitted curve in the direction sought with a large enough effect; inconclusive = small, poorly fitted or top-dose-only effect, or another doubt; inactive = no such curve, though single readings can be large; an effect the other way counts as inactive or inconclusive. % is set by controls: 0 for no effect and ±100 for the full control effect.

SMILES	VP16 counter	ELG1 repair inh	RORgamma inh	IL1B secr inh	DT40 TDP1 CPT	TDP1 cell noCPT
CCCc1c(C(=O)N/N=C(\C)c2ccc(CC(C)C)cc2)nnn1-c1nonc1N	.	.	.	4	12µM*	6.5µM*
CCOc1ccc(CC(=O)NCc2ccc3c(c2)CCN3C(=O)c2ccccc2)cc1OCC	.	.	.	.	16µM*	?
CN(C)CCCNC(=O)C[C@H]1C[C@H](C(=O)N2CCOCC2)[C@@]2(CCC3CCCC3)c3[nH]c4cc(-c5ccco5)ccc4c3CCN2C1=O	.	?	.	0	23µM*	?
Cc1ccccc1-c1nc(CN2CCC(C(=O)NC3CC3)CC2)c(C)o1	3%	-3%	-25%	-11	-6%	1%
CCCCc1c(-c2ccccc2)ncn1CCc1ccccc1OC	.	.	.	?	?	16µM*
COc1cccc(CN(C)C(=O)CC[C@H]2O[C@@H](n3ccc(=O)[nH]c3=O)[C@H](O)[C@@H]2O)c1	.	.	.	27	4%	2%
Cc1cccc(OCC(=O)Nc2ccccc2C(=O)OCc2cc(=O)n3nc(C4CC4)sc3n2)c1	.	.	.	.	-16%	-17%
CCC(C(=O)NC1CCCC1)n1c(-c2ccccn2)nc2ccccc21 (centres undefined)	.	.	.	28	7.3µM*	8.2µM*
CC1(C(=O)Nc2ccc(Cl)c(C(F)(F)F)c2)Cc2c(-c3ccc(C(N)=O)cc3)ccnc2O1 (centres undefined)	.	.	.	23	18µM*	15µM*
COCCCN1C(=O)c2[nH]nc(-c3ccccc3O)c2C1c1ccc(OC)cc1 (centres undefined)	.	.	.	.	16µM*	29µM*
CNC[C@H]1Oc2cc(Br)ccc2S(=O)(=O)N([C@H](C)CO)C[C@H]1C	.	.	.	-17	-11%	-7%
Cc1cccc(C(=O)N2CCN(c3ccc(C(F)(F)F)cn3)CC2)c1C	?	?	-6%	-26	13µM*	21µM*
S=C(NCc1ccco1)NCc1ccco1	.	.	.	4	?	26µM*
O=C(NCCc1ccccc1)c1ccc(-c2cccnc2)c2ccoc12	.	.	.	-26	?	15µM*
COc1ccc(OC)c(S(=O)(=O)N2CCN(Cc3nc4ccc(C)cc4o3)CC2)c1	.	.	.	.	?	-11%
CCCCOc1cccc(C(=O)N(Cc2cccs2)c2ccc(OC)cc2)c1	.	.	.	.	?	6.5µM*
COC(=O)[C@@]12C[C@@H](CC(=O)N3CCOCC3)C(=O)N(CCc3ccc(OC)c(OC)c3)C1=CCC(C)(C)C2	.	.	.	-23	7%	9%
O=[N+]([O-])c1c(NCCCO)cc(Sc2ccc(Cl)cc2)c2nonc12	5µM*	2%	5µM*	-106*	1.3µM*	1.5µM*
CC(C)Oc1ccc(C(=O)Nc2ccc([N+](=O)[O-])cc2)cc1	0%	5%	6%	-12	?	-25%
COc1cccc(-c2cnc(C(O)c3ccc(C)cc3C)[nH]2)c1 (centres undefined)	.	.	.	9	?	?
COc1ccc(/C=N/NC(=S)Nc2ccccc2)cc1COc1ccccc1F	3.2µM*	-1%	2.2µM*	.	.	.
CCn1c2ccccc2c2nnc(SCc3ccccc3)nc21	?	-3%	?	24	?	?
COc1ccc(-n2ncc(N(C)n3cccc3)c(Cl)c2=O)cc1	-9%	?	-52%	-14	?	?
COc1ccc(-c2cc(C(=O)NNC3=NCCC3)c3c(C)nn(-c4ccccc4)c3n2)cc1	?	-2%	0.32µM*	0	?	?
